The values below come from PubChem BioAssay (Tox21).

Where “and” joins values, the source holds several entries; their conditions need not be identical. Equal values may be shown once. Inconclusive results are not listed. Some compounds were tested as several samples or in several runs, with calls that do not always agree. Calls of active or inactive are those of the source. Unless noted, the call rests on the fitted dose curve; in most records, active means well fitted curve in the direction sought with a large enough effect in the repeat runs; inconclusive means weak or mixed curves; inactive means no such curve, though single readings can be large; an effect the other way counts as inactive or inconclusive.

Experiment [1] can be described thus: qHTS assay to identify small molecule antagonists of the progesterone receptor (PR) signaling pathway - cell viability counter screen (AID 1346798). Further: series mostly up to about 92 µM; nearly all actives have a fitted effect of over 50% in size. The procedure, abridged: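 In the same plates used for the beta-lactamase readout, cell viability of compound- and R5020-treated PR-UAS-bla HEK293T cells (16 hr, 37C) was assessed by CellTiter-Glo luminescence.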
Background: Quantitative high-throughput screening tests each substance at several concentrations.

Experiment [2] can be described thus: qHTS assay to identify small molecule agonists of the progesterone receptor (PR) signaling pathway - cell viability counter screen (AID 1346799; calls by dose curve; further: nearly all actives have a fitted effect of over 45% in size). Put shortly:
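Multiplexed viability read: CellTiter-Glo luminescence, 30 min RT, following LiveBLAzer FRET measurement on PR-UAS-bla HEK293T cells exposed to compounds 16 hr.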

Experiment [3] can be described thus: qHTS assay to identify small molecule antagonists of the TGF-beta/Smad signaling pathway - cell viability counter screen (AID 1346824). Further: nearly all actives have a fitted effect of over 50% in size. The procedure, abridged:
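Cytotoxicity counter-screen run in the same wells as the beta-lactamase Smad reporter read: CellTiter-Glo luminescence after 30 min at room temperature. HEK 293T SBE-bla cells had 5 hr compound exposure at 37 C with TGF-beta1 (0.25 ng/mL stock).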

A short description of experiment [4]: qHTS assay to identify small molecule agonists of the TGF-beta/Smad signaling pathway - cell viability counter screen (AID 1346829). Further: top concentration of the series differs between compounds; nearly all actives have a fitted effect of over 45% in size. The procedure, abridged: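 Tox21 qHTS format: SBE-bla HEK 293T cells treated with DMSO-dissolved compounds for 5 hr; CellTiter-Glo luminescence after 30 min at room temperature.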
Experiment [5] is described as follows: qHTS assay to identify small molecule agonists of the TGF-beta/Smad signaling pathway (AID 1346859; active means well fitted activation curve with a large enough effect in the signal ratio in the repeat runs, not every such curve was filed as active; the % refers to the signal ratio; further: series mostly up to about 77 µM). The procedure, abridged:
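Screening used HEK 293T SBE-bla cells at 4,000/well. Test agents: 5 hr, 37 C. Detection: FRET substrate, 2 hr RT, then excitation 405 nm with emissions at 460 and 530 nm.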

Experiment [6] concerns the target Thyrotropin-releasing hormone receptor (Homo sapiens) (UniProt P34981). The experiment in a line: qHTS assay to identify small molecule agonists of the thyrotropin-releasing hormone receptor (TRHR) signaling pathway (AID 1346891; calls by dose curve; further: series mostly up to about 58 µM). The procedure, abridged:
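Readout was intracellular calcium fluorescence in TRHR-Hek293 cells. Cells were incubated 18 h, dye-loaded 2 h at 37 °C, and treated with compound in agonist mode.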

Experiment [7] can be described thus: Human pregnane X receptor (PXR) small molecule agonists, qHTS cell viability counter screen (AID 1346977). Further: nearly all actives have a fitted effect of over 50% in size. Further: potency means the concentration at half of the fitted maximal effect. Put shortly: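 In each well, the PXR reporter HepG2 line was checked for viability: CellTiter-Fluor reagent added 23hr post-dosing, fluorescence read after 1hr incubation at 37C.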
Experiment [8] can be described thus: Caspase-3/7 induction in HepG2 cells by small molecules, qHTS assay (AID 1346978). Further: nearly all actives have a fitted effect of over 15% in size. Put shortly: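 Caspase-3/7 induction was measured by Caspase-Glo 3/7 luminescence (30 min, room temperature) after a 17 hr compound exposure of wild-type HepG2 cells seeded at 2,000 per well and pre-incubated 5 hr.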
Experiment [9] is described as follows: Caspase-3/7 induction in CHO-K1 cells by small molecules, qHTS cell viability counter screen (AID 1346979). Further: nearly all actives have a fitted effect of over 35% in size. Further: potency means the concentration at half of the fitted maximal effect. The procedure, abridged: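 Following a 5hr settling period, CHO-K1 cells at 1,500 per well received DMSO-dissolved compounds. Cell viability was quantified 16hr later by CellTiter-Fluor fluorescence, measured after 1hr with reagent at 37C.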
A short description of experiment [10]: Caspase-3/7 induction in CHO-K1 cells by small molecules, qHTS assay (AID 1346980). Further: nearly all actives have a fitted effect of over 15% in size. Put shortly: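 Luminescent Caspase-Glo 3/7 read (30min, room temperature) quantified apoptosis induction. Cells were wild-type CHO-K1, treated with compound for 17hr at 37 C and 5% CO2.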
The nature of experiment [11]: Caspase-3/7 induction in HepG2 cells by small molecules, qHTS cell viability counter screen (AID 1346981). Further: nearly all actives have a fitted effect of over 30% in size. Further: potency means the concentration at half of the fitted maximal effect. On activity change, negative = cytotoxicity: series mostly up to about 92 µM. Put shortly: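 In this quantitative HTS counter screen, compounds delivered in DMSO were left on unmodified HepG2 cells for 16 hr at 37 C. Viability was then determined fluorometrically with CellTiter-Fluor, in parallel with caspase-3/7 induction in the same wells.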

For experiment [12], the target named is Nuclear receptor subfamily 1 group I member 2 (Homo sapiens) (UniProt O75469). The experiment is described as follows: Human pregnane X receptor (PXR) small molecule agonists, qHTS assay (AID 1346982). Further: nearly all actives have a fitted effect of over 35% in size. Put shortly: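 Reporter HepG2 cells expressing PXR-Luc are cultured in charcoal-stripped FBS (5%), treated with compounds for 24 hr at 37 C, and assayed by ONE-Glo luminescence after 30 min at room temperature.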
Nuclear receptor subfamily 1 group I member 2 (Homo sapiens), sequence (O75469 whole entry, looked up): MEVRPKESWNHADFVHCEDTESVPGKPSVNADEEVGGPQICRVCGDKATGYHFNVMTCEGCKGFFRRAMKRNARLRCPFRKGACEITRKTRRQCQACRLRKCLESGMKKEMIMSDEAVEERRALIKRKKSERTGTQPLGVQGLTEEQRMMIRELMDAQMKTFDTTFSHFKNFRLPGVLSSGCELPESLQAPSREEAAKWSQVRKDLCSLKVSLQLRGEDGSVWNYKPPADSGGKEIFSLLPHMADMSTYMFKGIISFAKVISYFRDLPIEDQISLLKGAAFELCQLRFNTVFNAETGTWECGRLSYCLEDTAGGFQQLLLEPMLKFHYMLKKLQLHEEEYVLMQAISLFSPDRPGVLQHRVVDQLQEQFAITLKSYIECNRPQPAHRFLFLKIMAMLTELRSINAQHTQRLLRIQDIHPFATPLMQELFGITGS

Experiment [13] has as its target Cytochrome P450 2D6 (Homo sapiens) (UniProt P10635). The experiment in a line: Cytochrome P450 Family 2 Subfamily D Member 6 (CYP2D6) small molecule antagonists: luciferase reporter qHTS assay (AID 1671196). Further: series mostly up to about 120 µM; nearly all actives have a fitted effect of over 50% in size. Put shortly:
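Test chemicals meet CYP2D6 plus proluciferin substrate (10 min, RT); NADPH regenerating solution then drives turnover for 1 h. Detection reagent halts the reaction; luminescence measured after 20 min.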

In experiment [14] the target is Cytochrome P450 2C19 (Homo sapiens) (UniProt P33261). The experiment in a line: Cytochrome P450 Family 2 Subfamily C Member 19 (CYP2C19) small molecule antagonists: luciferase reporter qHTS assay (AID 1671197). Further: nearly all actives have a fitted effect of over 65% in size. Further: potency means the concentration at half of the fitted maximal effect. The procedure, abridged:
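Relative luminescence units recorded 20 min after the detection reagent stopped a 1 h, 37C CYP2C19 reaction on proluciferin substrate, which was started by NADPH regeneration following 10 min room-temperature compound preincubation; ketoconazole positive control.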
On the technique in general: In a reporter assay the amount or activity of a reporter protein is the signal.

In experiment [15] the target is Cytochrome P450 2C9 (Homo sapiens) (UniProt P11712). The experiment in a line: Cytochrome P450 Family 2 Subfamily C Member 9 (CYP2C9) small molecule antagonists: luciferase reporter qHTS assay (AID 1671198). Further: nearly all actives have a fitted effect of over 50% in size. Further: potency means the concentration at half of the fitted maximal effect. The procedure, abridged:
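Enzyme-substrate mix preincubated with compound 10 min at room temperature; reaction started with NADPH regeneration solution, 1 h 37C. Luminescent luciferin product read after 20 min detection reagent.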

In experiment [16] the target is Cytochrome P450 1A2 (Homo sapiens) (UniProt P05177). The experiment in a line: Cytochrome P450 Family 1 Subfamily A Member 2 (CYP1A2) small molecule antagonists: luciferase reporter qHTS assay (AID 1671199). Further: nearly all actives have a fitted effect of over 50% in size. Further: potency means the concentration at half of the fitted maximal effect. The procedure, abridged: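 Steps: enzyme-substrate mix dispensed; test compounds and furafylline control pinned in; 10 min room temperature; NADPH regeneration solution added, 1 h; reaction stopped with luciferin detection reagent; luminescence read after 20 min.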
Cytochrome P450 1A2 (Homo sapiens), sequence (P05177 whole entry, looked up): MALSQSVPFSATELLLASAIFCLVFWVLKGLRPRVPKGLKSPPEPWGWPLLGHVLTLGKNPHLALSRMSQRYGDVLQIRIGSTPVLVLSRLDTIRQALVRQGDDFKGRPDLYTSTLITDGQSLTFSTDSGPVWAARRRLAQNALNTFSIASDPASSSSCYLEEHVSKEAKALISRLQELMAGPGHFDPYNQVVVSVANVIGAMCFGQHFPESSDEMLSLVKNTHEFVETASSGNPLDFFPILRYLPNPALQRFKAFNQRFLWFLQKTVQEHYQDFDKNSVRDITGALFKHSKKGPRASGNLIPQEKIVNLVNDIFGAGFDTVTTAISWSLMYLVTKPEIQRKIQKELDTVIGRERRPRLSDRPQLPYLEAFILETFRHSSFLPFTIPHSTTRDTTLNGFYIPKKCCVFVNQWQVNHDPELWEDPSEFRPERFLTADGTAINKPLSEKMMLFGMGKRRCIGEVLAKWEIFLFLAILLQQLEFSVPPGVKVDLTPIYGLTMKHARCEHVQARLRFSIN

Experiment [17] deals with Nuclear receptor subfamily 1 group I member 2 (Rattus norvegicus) (UniProt Q9R1A7). The experiment is described as follows: Rat pregnane X receptor (rPXR) activation by small molecules, qHTS assay (AID 1346983). Further: nearly all actives have a fitted effect of over 20% in size. Further: potency means the concentration at half of the fitted maximal effect. As to conditions: rPXR luciferase reporter cells, One-Glo luminescence, 24 h; max activation: stronger effect = higher value. The procedure, abridged: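 Luminescent readout (One-Glo luciferase, 30 min room temperature) followed 24 hr compound treatment at 37 C of rPXR cells plated 2,000 per well and preincubated 5hr; qHTS format with compounds delivered in DMSO.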
Nuclear receptor subfamily 1 group I member 2 (Rattus norvegicus), sequence (Q9R1A7 whole entry, looked up): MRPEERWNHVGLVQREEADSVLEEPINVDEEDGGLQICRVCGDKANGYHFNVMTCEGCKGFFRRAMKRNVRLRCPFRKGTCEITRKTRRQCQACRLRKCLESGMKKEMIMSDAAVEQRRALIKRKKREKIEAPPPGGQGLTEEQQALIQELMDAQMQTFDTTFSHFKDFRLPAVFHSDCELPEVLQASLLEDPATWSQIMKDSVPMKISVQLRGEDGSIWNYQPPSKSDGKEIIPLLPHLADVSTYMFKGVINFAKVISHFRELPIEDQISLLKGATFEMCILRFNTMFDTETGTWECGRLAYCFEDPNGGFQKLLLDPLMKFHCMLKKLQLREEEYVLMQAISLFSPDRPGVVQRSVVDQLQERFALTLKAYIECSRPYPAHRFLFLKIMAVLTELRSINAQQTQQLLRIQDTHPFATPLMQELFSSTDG

Experiment [18] addresses Nuclear receptor subfamily 1 group I member 2 (Homo sapiens) (UniProt O75469). The experiment in a line: CYP3A4 induction through human pregnane X receptor (PXR) by small molecules, qHTS assay (AID 1346984). Further: nearly all actives have a fitted effect of over 40% in size. The procedure, abridged:
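Induction measured in HepG2-based DPX-2 cells co-expressing human PXR and a CYP3A4 promoter-driven luciferase. After a 24-hour compound exposure, cells received CYP3A4 luciferin substrate at 3uM final for 3 hours, and light output was then recorded.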

For experiment [19] the target is unchanged. The experiment in a line: Human pregnane X receptor (PXR) activation by small molecules, qHTS assay (AID 1346985). Further: nearly all actives have a fitted effect of over 40% in size. Put shortly: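 DPX-2 cells (HepG2 co-transfected with a PXR response element and a CYP3A4-promoter luciferase construct) were seeded at 2,000 per well, rested 5 hr at 37C, then exposed to DMSO-dissolved compounds for 24 hr. Activation was read as luciferase luminescence.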
On the % scale 0 is the no-effect control and ±100 the full control effect.

Cytochrome P450 2C19 (Homo sapiens), sequence (P33261 whole entry, looked up): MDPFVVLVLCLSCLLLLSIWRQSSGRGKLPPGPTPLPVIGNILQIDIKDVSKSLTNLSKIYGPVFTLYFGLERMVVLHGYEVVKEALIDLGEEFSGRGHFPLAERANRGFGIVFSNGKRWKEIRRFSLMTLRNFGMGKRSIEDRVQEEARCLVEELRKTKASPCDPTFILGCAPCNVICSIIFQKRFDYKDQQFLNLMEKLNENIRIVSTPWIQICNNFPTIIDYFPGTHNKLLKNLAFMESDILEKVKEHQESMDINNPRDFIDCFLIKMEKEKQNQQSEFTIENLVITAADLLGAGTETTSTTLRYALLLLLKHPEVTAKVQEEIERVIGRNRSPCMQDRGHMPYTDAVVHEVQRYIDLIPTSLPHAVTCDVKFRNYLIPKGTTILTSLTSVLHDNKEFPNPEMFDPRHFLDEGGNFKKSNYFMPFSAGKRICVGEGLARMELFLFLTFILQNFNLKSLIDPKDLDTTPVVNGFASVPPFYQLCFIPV
Cytochrome P450 2C9 (Homo sapiens), sequence (P11712 whole entry, looked up): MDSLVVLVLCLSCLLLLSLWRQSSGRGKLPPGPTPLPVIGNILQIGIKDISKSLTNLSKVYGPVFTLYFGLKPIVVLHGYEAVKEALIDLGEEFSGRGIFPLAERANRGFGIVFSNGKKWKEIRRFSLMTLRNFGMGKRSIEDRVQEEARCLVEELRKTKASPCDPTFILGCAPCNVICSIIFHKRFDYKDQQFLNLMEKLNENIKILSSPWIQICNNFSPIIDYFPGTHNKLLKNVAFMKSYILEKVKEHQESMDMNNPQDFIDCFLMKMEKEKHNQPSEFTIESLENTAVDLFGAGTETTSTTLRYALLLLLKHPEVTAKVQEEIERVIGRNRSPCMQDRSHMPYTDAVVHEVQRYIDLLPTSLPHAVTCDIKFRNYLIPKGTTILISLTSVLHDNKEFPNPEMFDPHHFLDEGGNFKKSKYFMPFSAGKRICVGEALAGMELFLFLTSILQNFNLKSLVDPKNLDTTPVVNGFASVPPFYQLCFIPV
Cytochrome P450 2D6 (Homo sapiens), sequence (P10635 whole entry, looked up): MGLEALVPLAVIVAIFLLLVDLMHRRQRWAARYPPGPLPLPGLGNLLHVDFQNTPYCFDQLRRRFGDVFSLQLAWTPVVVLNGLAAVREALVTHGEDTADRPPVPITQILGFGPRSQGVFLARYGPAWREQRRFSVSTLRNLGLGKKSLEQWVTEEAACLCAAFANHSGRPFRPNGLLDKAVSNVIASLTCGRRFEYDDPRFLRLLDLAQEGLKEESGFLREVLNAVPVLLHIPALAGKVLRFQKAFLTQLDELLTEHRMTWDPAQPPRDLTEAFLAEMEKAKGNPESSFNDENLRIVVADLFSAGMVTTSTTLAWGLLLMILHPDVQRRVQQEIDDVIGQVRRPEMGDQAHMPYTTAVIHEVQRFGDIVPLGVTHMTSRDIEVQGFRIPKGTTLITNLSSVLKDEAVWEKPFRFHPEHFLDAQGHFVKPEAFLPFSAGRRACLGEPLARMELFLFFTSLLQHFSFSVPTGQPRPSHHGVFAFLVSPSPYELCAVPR
Thyrotropin-releasing hormone receptor (Homo sapiens), sequence (P34981 whole entry, looked up): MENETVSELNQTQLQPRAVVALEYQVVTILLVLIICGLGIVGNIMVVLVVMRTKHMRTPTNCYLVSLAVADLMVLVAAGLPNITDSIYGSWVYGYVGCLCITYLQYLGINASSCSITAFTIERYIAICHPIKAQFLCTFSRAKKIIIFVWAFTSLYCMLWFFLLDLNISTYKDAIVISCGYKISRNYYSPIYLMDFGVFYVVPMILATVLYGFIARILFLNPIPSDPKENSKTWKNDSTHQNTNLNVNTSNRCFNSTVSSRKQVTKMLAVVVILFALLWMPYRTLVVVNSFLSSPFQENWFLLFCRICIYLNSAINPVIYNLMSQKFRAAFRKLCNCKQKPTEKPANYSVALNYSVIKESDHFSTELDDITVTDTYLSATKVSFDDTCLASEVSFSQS

Turning to `O=S(=O)(O)c1ccc2ccccc2c1`, the Potency result in [1], in [2], in experiment [3], in [4], in experiment [7] and in [8] was “inactive” in each case. Moreover, the Potency entry in experiment [9], in experiment [11], in [12], in [13], in experiment [14] and in experiment [15] was “inactive” throughout. In addition, the Potency result in experiment [16] is “inactive”. The compound was classed as inactive in experiment [5], in [6] and in experiment [10].

As for `NNc1nncc2ccccc12`, the activity change, negative = cytotoxicity is -14.1% [at 18.9 µM] (inactive) in experiment [1], -14.8% [at 19 µM] (inactive) in experiment [2], 6.87% [at 19 µM] (inactive) in [7] and -0.255% [at 19 µM] (inactive) in experiment [9]. The Potency result in experiment [3], in experiment [4], in experiment [8] and in [11] was “inactive” in each case. In addition, the result in experiment [5] and in experiment [10] was inactive. The Potency was 48.6 µM (active) in experiment [7], 43.3 µM (active) in experiment [9] and 0.112 µM (active) in experiment [17].

In the case of `O=C(O)c1cc(O)c(O)c(O)c1`, the Potency result in [1], in experiment [2], in experiment [3], in experiment [4], in experiment [8] and in [12] was “inactive” in each case. In addition, the Potency entry in experiment [19], in experiment [13] and in [16] was “inactive” in each case. Also, the outcome in experiment [5], in experiment [6], in [10] and in [18] was inactive. Also, the Potency in experiment [7] is 49 µM (active) and inactive; in experiment [9], 30.9 µM (active); in experiment [11], 43.7 µM (active). Moreover, the max activation in [17] is -1.49% (inactive).

Consider `COc1ccc(NC(C)=O)cc1N`, for which the Potency result in experiment [1], in [2], in experiment [3], in experiment [4], in [7] and in [8] was “inactive” throughout. For the same compound, the Potency result in experiment [9], in experiment [11] and in experiment [13] was “inactive” in each case. Further, the result in experiment [5], in [6] and in experiment [10] was inactive. Moreover, the Potency is 39.8 µM (active) and 39.9 µM (active) in experiment [14]; 17.8 µM (active) and 25.2 µM (active) in [16].

Regarding `CC(=O)Nc1ccccc1`, the Potency result in [1], in [2], in [3], in [4], in experiment [7] and in [8] was “inactive” throughout. The Potency entry in experiment [9], in experiment [11], in experiment [12], in [19], in experiment [13] and in experiment [15] was “inactive” each time. Also, in experiment [16], the Potency entry is “inactive”. In addition, the call in experiment [5], in [6], in experiment [10] and in experiment [18] was inactive. The max activation in experiment [17] was -1.12% (inactive). Also, the Potency in experiment [14] is 71.3 µM (active) and inactive.

As for `O=C(O)c1ccc(C(=O)O)cc1`, the Potency entry in experiment [1], in experiment [2], in experiment [3], in experiment [4], in experiment [7] and in experiment [8] was “inactive” in each case. Also, the Potency entry in experiment [9], in [11], in [12], in [13], in [14] and in experiment [15] was “inactive” each time. Besides, the compound was classed as inactive in [5], in experiment [6] and in experiment [10].

For the compound `CSCCC=O`, the Potency entry in experiment [1], in [2], in experiment [3], in experiment [4], in [7] and in experiment [8] was “inactive” throughout. For the same compound, the Potency entry in [9], in experiment [11], in experiment [12] and in experiment [13] was “inactive” each time. Also, the result in [5], in [6] and in experiment [10] was inactive. Besides, the Potency was 75.8 µM (active) and 7.1 µM (active) in [14]; 35.6 µM (active) in experiment [15]; 19 µM (active) and 4.48 µM (active) in experiment [16].
